# Shown are actives, neighbours in structure and some others; about 5.3% of the full set was active somewhere.
# BAZ2B block: BAZ2B (human) inhibition. Q9UIF8. AlphaScreen BAZ2B-H3K14Ac peptide displacement. Potency, µM (highest dose often 114 µM), most hits filed as inhibitors. actives 4.4% (n = 360,000). AID 504333; also: nearly all actives have a fitted effect of over 60% in size
#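 BAZ2B 50 nM plus b-H3(5-23)K14Ac 50 nM, PBS pH 7.4/0.01% Tween-20, 30 min RT; compound added (max 110 uM), 30 min RT; streptavidin donor/Ni-chelate acceptor beads 10 ug/mL final, 20 min dark; AlphaScreen read.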
# HP1b chromo inh: blocks HP1-beta chromodomain binding to methylated histone tails; P83916; AlphaScreen HP1-beta / biotin-H3K9me3 peptide binding; Potency, µM (titrated, usually from 114 µM), most hits filed as inhibitors; actives 0.56% (n = 390,000); also: nearly all actives have a fitted effect of over 70% in size
#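 Compound inhibition of the preformed complex between 50 nM HP1-beta and 50 nM biotinylated H3K9me3 peptide was read by AlphaScreen. Buffer was PBS pH 7.4 with 0.01% Tween-20. Incubations ran 30 min at room temperature, with 10 ug/mL donor/acceptor beads.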
# CtBP-E1A inh: blocks the CtBP interaction with E1A; AID 651724; actives 0.49% (n = 340,000); activity change, % (test concentration not listed); AlphaScreen GST-E1A/His-CtBP binding, 1536-well; active compounds read low; in the data active = activity change below about -65%; inconclusive = mostly about -30% to -63%
#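 Protein mix (5X: 125 nM each GST-E1A, His-CtBP) was incubated with pinned compound 2 h at 37 deg C in dark, in 50 mM Tris pH 8.0 buffer with 300 mM NaCl. Glutathione donor and nickel acceptor beads followed; AlphaScreen signal read after 1 h.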
# TDP1 inh: blocks human tyrosyl-DNA phosphodiesterase 1 | recombinant TDP1, AlphaScreen DNA substrate cleavage | Potency, µM (doses to about 130 µM), hits mostly inhibitors | actives 0.28% (n = 350,000) | AID 485290; also: nearly all actives have a fitted effect of over 40% in size
#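 Tdp1 1 nM final; 15 min RT w/ cpd; substrate 15 nM, 5 min; beads 10 ug/ml, 10 min; AlphaScreen read. Neg ctrl: no enzyme.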
# Six1-Eya2 inh: Six1/Eya2 interaction inhibition; AlphaScreen GST-Six1/His-Eya2 binding, biochemical; active compounds read low; activity change, % (test concentration not listed); actives 0.56% (n = 360,000); in the data active = activity change below about -65%; inconclusive = mostly about -30% to -63%
#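 Homogeneous AlphaScreen proximity assay pairing GST-Six1 with His-tagged Eya2 (added as 5X mix: 250 nM and 500 nM) in 50 mM Tris pH 8.0, 300 mM NaCl, 1 mM TCEP. Glutathione donor and nickel acceptor beads; 1 h, 37 °C, dark.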
# JMJD2A Tudor: inhibitors of human JMJD2A Tudor domain. actives 4.4% (n = 390,000). Potency, µM (titrated, usually from 114 µM), hits mostly inhibitors. AlphaScreen JMJD2A-Tudor / H3K4me3 peptide binding. AID 504339. O75164; also: nearly all actives have a fitted effect of over 50% in size
# Target sequence (O75164 whole entry, looked up, the tested form may be a part): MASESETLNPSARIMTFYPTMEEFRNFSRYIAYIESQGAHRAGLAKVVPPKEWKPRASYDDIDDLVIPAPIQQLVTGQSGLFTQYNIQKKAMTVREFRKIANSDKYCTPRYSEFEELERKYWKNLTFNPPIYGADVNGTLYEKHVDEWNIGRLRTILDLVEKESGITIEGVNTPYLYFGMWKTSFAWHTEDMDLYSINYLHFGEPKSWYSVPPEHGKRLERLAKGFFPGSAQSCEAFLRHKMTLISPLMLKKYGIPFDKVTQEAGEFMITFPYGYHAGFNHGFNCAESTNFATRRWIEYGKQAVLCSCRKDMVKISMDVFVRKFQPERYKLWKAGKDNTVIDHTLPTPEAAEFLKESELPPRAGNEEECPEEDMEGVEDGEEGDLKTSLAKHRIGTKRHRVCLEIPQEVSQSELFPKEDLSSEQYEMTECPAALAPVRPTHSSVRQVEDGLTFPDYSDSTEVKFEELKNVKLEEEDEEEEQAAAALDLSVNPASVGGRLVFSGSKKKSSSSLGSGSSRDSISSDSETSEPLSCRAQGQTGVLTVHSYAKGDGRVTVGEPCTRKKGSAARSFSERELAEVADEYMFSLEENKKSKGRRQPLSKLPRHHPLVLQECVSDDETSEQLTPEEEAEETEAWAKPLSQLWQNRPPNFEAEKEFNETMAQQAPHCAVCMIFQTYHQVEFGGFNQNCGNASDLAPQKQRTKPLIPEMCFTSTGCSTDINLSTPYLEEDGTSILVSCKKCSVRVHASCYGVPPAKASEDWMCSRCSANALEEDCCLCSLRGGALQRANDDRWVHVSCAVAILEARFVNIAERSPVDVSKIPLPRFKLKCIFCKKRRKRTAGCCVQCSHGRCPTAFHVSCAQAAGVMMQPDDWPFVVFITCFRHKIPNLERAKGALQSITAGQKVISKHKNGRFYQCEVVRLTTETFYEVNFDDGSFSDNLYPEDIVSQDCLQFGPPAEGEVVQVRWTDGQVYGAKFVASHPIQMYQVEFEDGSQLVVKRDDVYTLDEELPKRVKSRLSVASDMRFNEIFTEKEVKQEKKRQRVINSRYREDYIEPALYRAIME
# Numbers stand for hits; i = inactive; ? = inconclusive; nt = no result given; [ ] = another dose, or the depositor's remark. Unless noted, calls follow the shape of the dose curve; as a rule, active = well fitted inhibition curve with a large enough effect; inconclusive = small, poorly fitted or top-dose-only effect; inactive = no such curve, though single readings can be large or run the other way.
SMILES,BAZ2B block,HP1b chromo inh,CtBP-E1A inh,TDP1 inh,Six1-Eya2 inh,JMJD2A Tudor
COc1ccc(Br)c2c1-c1nc(NC(=O)c3ccc(F)cc3)sc1C2,70.8µM,i,nt,i,nt,i
Nc1ccc2nc(CN3CCOCC3)[nH]c2c1,50µM,i,i,i,i,?
Cc1ccn2c(Nc3ccc4c(c3)OCCO4)c(-c3ccc(C)o3)nc2c1,31.6µM,i,nt,i,nt,44.7µM
COc1ccc2c(CC(=O)OCC(=O)Nc3ccc(S(N)(=O)=O)cc3)coc2c1,i,i,i,nt,i,i
COc1cccc(/C=N/Nc2cc(-n3nc(C)cc3-c3ccccc3)ncn2)c1O,i,i,i,i,?,i
CCOC(=O)C1CCN(Cc2c(O)ccc3ccccc23)CC1,i,i,i,i,i,i
Nc1cc2c(cc1C(=O)c1ccc(Cl)cc1)OCCO2,35µM,i,?,i,?,50µM
CC(=O)Nc1ccc(S(=O)(=O)Nc2cc(C)cn(Cc3ccccc3)c2=O)cc1,i,i,i,i,i,25µM
COC(=O)c1cc2oc(C)cc2n1CC(=O)Nc1cc(Cl)ccc1OC,i,i,nt,i,nt,i
COCCCNC(=O)Cn1c(=O)n(-c2ccc(C)cc2)c(=O)c2c1c1cc(C)ccc1n2C,i,i,nt,i,nt,i
CCOC(=O)C1CCN(Cc2cn[nH]c2-c2ccccc2)CC1,?,?,i,i,i,3.2µM
O=[N+]([O-])c1ccc(C(=Nc2cccc3ccccc23)N2CCOCC2)cc1,50µM,?,?,i,?,?
Cn1nc(C(=O)NCc2ccc(F)cc2)c2c1-c1ccccc1SC2,10µM,?,nt,i,nt,28µM
CCOC(=O)c1ccc(NC(=O)C2CCN(C(=O)c3ccc(OC)c(OC)c3)CC2)cc1,i,i,i,i,i,i
CC(OCC(O)CN(C)CCOc1ccccc1)c1ccc(Cl)cc1 (stereo not drawn),?,?,i,i,i,3.55µM
Cc1c(CCC(=O)N[C@@H](C)C(=O)O)c(=O)oc2cc3occ(-c4ccccc4)c3cc12,i,i,-77,nt,?,i
COc1cc(CNc2ccccc2SC)ccc1O,?,i,i,i,i,35µM
O=C(COc1ccccc1)NCCc1csc(-c2ccc(Cl)cc2)n1,i,i,nt,i,nt,i
COc1ccc(S(=O)(=O)N2CCOCC2)cc1NC(=O)CSc1nnc(N)s1,i,i,i,nt,i,i
CCOC(=O)c1[nH]c2ccccc2c1NC(=O)c1cc(OCC)c(OCC)c(OCC)c1,i,i,nt,i,nt,i
COc1cc(C(=O)NCc2nnc(SCC(=O)Nc3nccs3)o2)cc(OC)c1OC,45µM,i,-78,i,-84,?
COc1ccc(N=Nc2cc(OC)c(N)cc2OC)cc1,nt,50.1µM,?,nt,?,44.7µM
Cc1ccc(CNC(=O)c2ccc3c(c2)CCN3S(=O)(=O)c2ccc(Br)cc2)cc1,i,i,nt,i,nt,i
C=CCn1cc(/C=N/Nc2nc3ccccc3[nH]2)c2ccccc21,40µM,?,?,i,i,40µM
CC(/C=N/n1c(-c2cccnc2)n[nH]c1=S)=C\c1ccccc1,?,i,i,i,i,20µM
SMILES,BAZ2B block,HP1b chromo inh,CtBP-E1A inh,TDP1 inh,Six1-Eya2 inh,JMJD2A Tudor
CCOC(=O)c1ccc2c(c1)N(CC(=O)Nc1ccc(CC)cc1)C(=O)c1ccccc1S2,i,i,nt,i,nt,i
Clc1ccc(C2Nc3cccc4cccc(c34)N2)c(Cl)c1,nt,?,i,nt,i,35µM
CCN(CC)c1ccc(/C=N/NC(=O)CNC(=O)C2COc3ccccc3O2)c(O)c1 (stereo not drawn),i,i,?,i,-69.7,50.1µM
C[C@@H]1CN2[C@H](c3ccc(Br)cc3)[C@H](C)CC[C@H]2C(=O)O1,nt,nt,nt,i[21 µM],nt,nt
CCN(CC)c1ccc(C2Nc3ccccc3-c3cc(C)nn32)cc1 (stereo not drawn),?,?,nt,i,nt,50µM
COCCn1c(C)cc(C(=O)COc2cccnc2[N+](=O)[O-])c1C,i,i,i,i,i,i
Cc1cccc(N=Nc2c(C)c(C#N)c(O)[nH]c2=O)c1,i,i,i,i,i,i
O=c1cnnc(N/N=C/c2cccs2)[nH]1,79µM,i,nt,i,?,i
O=[N+]([O-])C1=CC=C2C(=NC3(CCCCC3)N2O)C1=NCCO,50.1µM,i,i,i,i,i
CCN(CC)CCC(c1cc(OC)c(OC)c(OC)c1)c1c(OC)cc(OC)c2ccc(=O)oc12 (stereo not drawn),i,i,?,i,i,i
C/C=C/C=C/C(=O)[C@@H]1[C@@H]([C@]2(C)OC(=O)C(C)=C2O)[C@H]2/C(=C(O)/C=C/C=C/C)C(=O)[C@]1(C)C(=O)C2(C)O (stereo partly drawn),79µM,i,i,nt,?,45µM
Cc1ccccc1Nc1c(-c2ccc(N3CCOCC3)cc2)nc2ccc(Cl)cn12,i,i,nt,i,nt,?
COc1ccc(C(=O)NCc2nnnn2-c2ccc(C)c(C)c2)cc1,i,i,nt,i,nt,i
Cc1ccc(CNC(=O)CN2C(=O)C3CCCCN3c3ccc(C(=O)N4CCCC4)cc32)cc1 (stereo not drawn),i,i,nt,i,nt,i
COc1ccc(Cc2c3cc(OC)c(OC)cc3cc[n+]2C)cc1OC,i,?,i,nt,i,22µM
Cc1ccc(NC(=O)CCNS(=O)(=O)c2ccc3c(c2)CCCC(=O)N3)cc1,i,i,nt,i,nt,i
O=C(CCSCCC(=O)NCc1ccco1)NCc1ccco1,56.2µM,?,i,i,i,20µM
CCOc1ccccc1NC(=O)CN(c1ccc(OC)cc1)S(=O)(=O)c1c(C)[nH]c(=O)[nH]c1=O,i,i,-84,i,-84,i
CC(=O)N(C)c1ccc(N2CCOCC2)c2c1C(=O)c1ccccc1C2=O,nt,?,i,nt,i,i
O=C(Nc1nnc(N2CCCCCC2)s1)Nc1cc(F)ccc1F,i,i,nt,i,nt,i
CN(C)c1ccc2c(c1)Sc1cc(N(C)C)ccc1N2C(=O)c1ccccc1,8.91µM,12.6µM,i,i,?,14.1µM
COc1ccc2ncc3c(-c4ccc(C)c(C)c4)nn(CC(=O)NC4CCCCC4)c3c2c1,i,i,nt,i,nt,i
COc1ccc(O)c(/C=N/NC(=O)c2ccc(N3CCCC3=O)cc2)c1,i,i,-71,i,?,i
CCOC(=O)c1c[nH]c(=S)n1C,i,i,i,i,i,31.6µM
Cc1cc2oc(C(=O)N(Cc3ccccc3)C3CCS(=O)(=O)C3)cc(=O)c2cc1C (stereo not drawn),i,i,nt,i,nt,i
CC(=O)Nc1ccc(C=NNc2ccc([N+](=O)[O-])cc2S(=O)(=O)Nc2ccccc2C(=O)O)cc1,nt,i,i,i,i,?
